Assay outcomes (PubChem BioAssay)
An excerpt weighted towards active compounds, which were near 21% of everything screened.
ClpP mod – qHTS Assay for Activators of ClpP; purified B. subtilis ClpP, FRET peptide cleavage, 20 min; Potency, µM (highest dose often 57.5 µM); 1.9% of 340,000 active; AID 651965, 2013; active = well fitted falling curve with a large enough effect; inconclusive = small, poorly fitted or top-dose-only effect; inactive = no such curve, though single readings can be large or run the other way; also: the source files actives as falling curves though it sought activators and does not explain the sign; nearly all actives have a fitted effect of over 65% in size
Target sequence (P80244 whole entry, looked up): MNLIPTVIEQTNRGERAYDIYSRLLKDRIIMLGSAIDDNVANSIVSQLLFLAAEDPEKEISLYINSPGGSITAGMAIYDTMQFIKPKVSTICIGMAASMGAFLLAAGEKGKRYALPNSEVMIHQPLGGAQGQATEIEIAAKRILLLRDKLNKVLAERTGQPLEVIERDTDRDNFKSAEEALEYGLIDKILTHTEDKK
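ClpP 10 microg/mL final, pH 8 Tris/KCl buffer with BSA, glycerol, Tween-20; compound pinned in; FRET-FV substrate; RT 20 min; Ex320/Em430; ΔFRET vs ADEP 5.8 microM, DMSO, no enzyme.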
DT40 TDP1 no CPT – qHTS for Inhibitors of human tyrosyl-DNA phosphodiesterase 1 (TDP1): qHTS in cells in absence of CPT | DT40 Tdp1-/- hTDP1 cells, no CPT, ATP luminescence, 48 h | Potency, µM (doses to about 46.2 µM), usual class: inhibitors | 15% of 420,000 active | AID 686978, 2013; also: nearly all actives have a fitted effect of over 55% in size
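Growth kinetics read by CellTiter-Glo luminescence after ≥48 hr at 37 °C. Cells: DT40 Tdp1-/- stably carrying human TDP1, 400 per well, compound exposure in the absence of CPT (DMSO vehicle).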
DT40 TDP1 CPT – DT40-hTDP1 cell growth loss with CPT. chicken DT40 Tdp1-/-;hTDP1 cells + 20 nM CPT, ATP luminescence, 48 h. 12% of 420,000 active. AID 686979. Potency, µM (series often up to 46.2 µM), most hits filed as inhibitors; also: nearly all actives have a fitted effect of over 55% in size
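Chicken DT40 Tdp1-/- cells complemented with human TDP1, 400 cells/well, exposed to compounds plus 20 nM camptothecin for at least 48 h at 37 C; viability read as ATP content by CellTiter-Glo luminescence.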
IL-1B inflam inh – inflammasome signaling inhibition, IL-1 beta readout. THP-1 LPS/ATP IL-1B secretion, AlphaLISA, 16 h; hits give low values. activity change, % at 57.5 µM. 4.7% of 360,000 active; in the data active = activity change below about -50%; inconclusive = mostly about -30% to -49%
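THP-1 cells pretreated 1 hr with compounds (up to 57.5 uM final), then stimulated with LPS (250 ng/mL final) plus ATP (1.25 mM final); secreted IL-1B measured by AlphaLISA after 16 hr, decreased signal indicating inhibition.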
D3 antag – blocks the human D3 dopamine receptor | P35462 | D3R cells, DiscoveRx beta-arrestin luminescence, antagonist mode; hits give low values | max response, negative = inhibition, % | 2.5% of 360,000 active; in the data active = max response below about -50%; inconclusive = no clear call, values can overlap the other calls
Target sequence (P35462 whole entry, looked up): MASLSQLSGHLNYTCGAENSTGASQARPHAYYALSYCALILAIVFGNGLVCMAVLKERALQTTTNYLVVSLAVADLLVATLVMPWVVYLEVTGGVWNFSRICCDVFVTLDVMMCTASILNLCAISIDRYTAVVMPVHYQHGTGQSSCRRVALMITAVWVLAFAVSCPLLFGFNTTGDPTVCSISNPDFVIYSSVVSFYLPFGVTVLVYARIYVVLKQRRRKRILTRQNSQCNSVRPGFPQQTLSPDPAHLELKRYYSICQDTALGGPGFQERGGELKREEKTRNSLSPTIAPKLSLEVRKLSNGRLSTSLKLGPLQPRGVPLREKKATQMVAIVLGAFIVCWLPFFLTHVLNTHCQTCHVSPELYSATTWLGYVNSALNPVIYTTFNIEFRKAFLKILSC
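Cells plated overnight at 1500 cells/well, then exposed to library compounds with dopamine controls for 90 minutes at 37 degrees C. DiscoveRx reagent added for 30–60 minutes at room temperature; luminescence read, quantitative HTS format.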
D3 ag – agonists of human D3 dopamine receptor | max activation, % | P35462 | D3R DiscoveRx beta-arrestin cells, luminescence, 90 min | 0.58% of 410,000 active | AID 652048; in the data active = max activation above about 30%
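Agonist-mode cell screen: cells plated at 1500/well and incubated overnight at 37 °C, then exposed to library compounds for 90 min at 37 °C. Detection reagent was added for 30–60 min at room temperature, and luminescence was read.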
Hits are given with their value; n = inactive; u = inconclusive; x = no result given; ! = not confirmed by another sample. Unless noted, calls follow the shape of the dose curve; as a rule, active = well fitted inhibition curve with a large enough effect; inconclusive = small, poorly fitted or top-dose-only effect; inactive = flat fitted curve, though single readings scatter.

SMILES	ClpP mod	DT40 TDP1 no CPT	DT40 TDP1 CPT	IL-1B inflam inh	D3 antag	D3 ag
CCCCNC(=O)C1(C)CCN1C(=O)c1sccc1C (configuration not stated)	n	n	n	n	n	n
CCc1cc2c(COC(=O)c3cc(S(=O)(=O)N4CCOCC4)ccc3F)cc(=O)oc2cc1O	n	u	18.4µM	-77.3	n	n
COc1ccc(-c2nc3cc(C)ccn3c2NC(=O)c2ccc(F)cc2)cc1	n	u	n	x	x	n
CC1=C(c2ccc(C(C)C)cc2)S(=O)(=O)N=C1N1CCN(c2ccccc2F)CC1	n	18µM	u	x	x	n
CCCCCCn1cc(C(=O)OCC)c(=O)c2cc(F)c(F)cc21	n	23µM	u	u	n	n
CC1CCN(C(=O)/C=C/c2ccc(C(C)(C)C)cc2)CC1	n	21µM	u	n	n	n
COc1ccc(-n2nc3c(c2NC(=O)CCl)CSC3)cc1	x	2.31µM	2.59µM	-106.9	n	n
Cc1ccc(Oc2ccc(S(=O)(=O)N3CCOCC3)cc2C(N)=O)cc1C	n	u	u	n	n	n
CC(=O)c1cccc(NC(=O)c2nc(-c3ccccc3)n(-c3cccc(Cl)c3)n2)c1	n	13µM	16µM	x	x	n
O=C(O)c1ccc2cc[nH]c2c1	16µM	n	n	n	n	n
COc1cccc(CN(C)C(=O)c2ccc(S(=O)(=O)Nc3ccccc3C)cc2)c1OC	n	n	n	n	n	n
O=C(Nn1c(C2CCCCC2)nc2ccccc2c1=O)c1ccc(Cl)c([N+](=O)[O-])c1	x	u	u	-224	n	n
Cc1c(Cl)c([N+](=O)[O-])nn1CCCC(=O)NCCc1ccccc1	n	n	n	n	n	n
Cc1ccccc1OCC(=O)NNC(=S)NC(=O)c1ccccc1[N+](=O)[O-]	n	u	n	n	n	n
O=C(CSc1nnc(-c2ccc(Cl)cc2)n1Cc1ccco1)NCc1ccc2c(c1)OCO2	n	26µM	u	n	u	n
O=Cc1ccc(Cl)c(Cl)c1	n	n	n	n	n	n
CCN1CCN(C(c2ccccc2)c2nnnn2C(C)(C)C)CC1 (configuration not stated)	n	n	n	n	n	n
Cc1cccc(C)c1NC(=O)Cn1cnc2c(=O)n(C)c(=O)n(C)c21	n	n	n	n	n	n
O=C(NCC(=O)N1CCCCCC1)c1ccc(Cl)cc1	n	u	u	n	n	n
OC(COCC1COc2ccccc2O1)CN1CCN(c2ccccc2F)CC1 (configuration not stated)	n	u	n	n	u	n
CNS(=O)(=O)c1cccc(C(=O)OCC(=O)NC(C)CCc2ccccc2)c1 (configuration not stated)	n	n	n	n	n	n
C=Cc1ccc(Cn2c(SCC(=O)N3CCN(c4ccc(F)cc4)CC3)nc3ccccc32)cc1	n	u	23µM	x	x	n
CN(C)C(=O)c1ccc(NC(=O)COC(=O)Cn2cc(C(F)(F)F)ccc2=O)cc1	n	n	n	n	n	n
O=C1C=CC(=O)C(CNc2ccc(C(=O)OCc3ccccc3)cc2)=C1	n	4.1µM	5.8µM	-100	u	n
COc1ccc(C2Nc3ccccc3C(=O)N2Cc2ccco2)cc1COc1ccc(NC(C)=O)cc1 (configuration not stated)	32µM!	11µM	u	n	n	n
SMILES	ClpP mod	DT40 TDP1 no CPT	DT40 TDP1 CPT	IL-1B inflam inh	D3 antag	D3 ag
Cn1c(-c2cccc([N+](=O)[O-])c2)[n+](C)c2ccccc21	n	3.3µM	7.3µM	n	n	n
C=CCc1cccc2cc(-c3nc4ccc(C(=O)O)cc4[nH]3)c(=O)oc12	n	n	n	x	x	n
CCOC(=O)c1c(NC(=O)CSc2ncnc3ccccc23)sc(C(C)=O)c1C	x	9.2µM	8.2µM	n	n	n
COc1cccc(CNC(=O)C2CCN(S(=O)(=O)c3cn(C)cn3)CC2)c1	n	n	n	x	x	n
CC(C)(C)OC(=O)N(CCc1ccccc1)Cc1ccc(OCc2cccc(NC(=O)C3CCCC3)c2)cc1	n	6.51µM	5.17µM	n	n	n
Cc1ccc(CN2C(=O)c3ccccc3Sc3ccc(C(=O)NCCN4CCOCC4)cc32)cc1	n	u	u	n	u	n
CC(C)N(Cc1nccn1C)C(=O)c1ccc2oc(Cc3ccccc3)nc2c1	n	u	21µM	n	n	n
Cc1cccc(NC(=S)NNC(=O)c2ccc(O)cc2O)c1C	x	n	n	n	n	n
CC(=O)Nc1ccc(C(=O)N/N=C/c2cc(Br)cc(Br)c2O)cc1	x	10µM	12µM	n	n	n
COc1ccc(S(=O)(=O)N2CCCOC2CNC(=O)C(=O)NCCO)cc1 (configuration not stated)	n	n	n	n	n	n
C=CCOc1cccn2c(N(C=O)Cc3ccccc3)c(CC)nc12	n	12µM	13µM	n	n	n
O=c1[nH]/c(=C/c2ccc3c(c2)OCO3)c(=O)[nH]/c1=C/c1ccc2c(c1)OCO2	n	n	n	x	x	x
O=C(Cn1cnc2onc(-c3ccc(F)cc3)c2c1=O)N1CCN(c2ccccc2F)CC1	n	u	u	x	x	n
Cc1ccc(CN(Cc2ccccc2)C(=S)Nc2ccccc2C)o1	x	u	u	n	n	n
N#Cc1cc2ccccc2nc1SCC(=O)Nc1ccc(S(=O)(=O)N2CCCC2)cc1	n	18µM	21µM	n	n	n
CCCOc1ccc(C(=O)NNC(=S)NC(=O)c2cc(-c3ccccc3)nc3ccccc23)cc1	n	u	u	n	-55	n
COc1cc(OC)c(N(C)C(=O)c2c(C)oc3ncnc(N4CCCCC4)c23)cc1Cl	n	16µM	u	x	x	n
CC1(C(=O)NC2CCCC2)CCC(=O)N1CCc1c[nH]c2ccccc12 (configuration not stated)	n	n	n	n	n	n
Cc1cc(C)c(NC(=O)Nc2ccc3snnc3c2)c(C)c1	n	18.4µM	u	x	x	n
CC1CCCC(C)N1C(=O)Cn1cc(/C=C2/C(=O)Nc3ccccc32)c2ccccc21 (configuration not stated)	n	21µM	18µM	-55	u	n
CCOC(=O)c1c(CC(C)C)csc1NC(=O)COC(=O)c1cc(OC)c(OC)cc1[N+](=O)[O-]	n	5.8µM	12µM	n	n	n
O=C(C[n+]1cccc(C(=O)Nc2ccccc2)c1)c1ccccc1	n	18µM	u	n	n	n
CCOC(=O)NC(=O)/C(C#N)=N\Nc1cccc(Cl)c1	x	21µM	23µM	n	n	n
CCCS(=O)(=O)N1CCCC(c2nc(-c3ccc(OC)cc3)no2)C1 (configuration not stated)	n	n	n	u	n	n
OCC(O)CN1CCN(c2ccccc2)CC1 (configuration not stated)	n	n	n	n	n	n
